Screens (PubChem)
In the library only some 19% were active in any assay of this set; here they are far more common.
DT40 TDP1 CPT = DT40-hTDP1 cell growth loss with CPT; chicken DT40 Tdp1-/-;hTDP1 cells + 20 nM CPT, ATP luminescence, 48 h; Potency, µM (series often up to 46.2 µM), for inactives: top-dose activity change, negative = growth inhibition, hits mostly inhibitors; 12% of 420,000 active; AID 686979; note: potency is the fitted concentration of half-maximal effect; nearly all actives have a fitted effect of over 55% in size
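Cell growth measured by CellTiter-Glo luminescence after a minimum 48 h, 37 C compound exposure with 20 nM CPT in Tdp1-knockout DT40 cells stably expressing hTDP1, seeded 400/well; qHTS titration format.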
HT1080 IDH1KD tx = kills HT-1080 cells with IDH1 knockdown; HT-1080 IDH1 knockdown viability, ATP luminescence, 48 h; Potency, µM (highest dose often 46.1 µM), for the others: top-dose activity, negative = toxicity, actives largely listed as cytotoxic; 2% of 360,000 active; AID 686971;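 note: potency is the fitted concentration of half-maximal effect; 0% = DMSO wells and -100% = cell-free medium wells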
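After a 2 h attachment period, IDH1KD HT-1080 cells took pin-transferred compound for 48 h at 37 °C; ATP-based luminescence after 10 min room-temperature reagent incubation reported viability.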
IL-1B inflam inh = blocks inflammasome-driven IL-1 beta release. THP-1 LPS/ATP IL-1B secretion, AlphaLISA, 16 h; active compounds read low. activity change, % at 57.5 µM. 4.7% of 360,000 active. AID 743279; in the data active = activity change below about -50%; inconclusive = mostly about -30% to -49%
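Secreted IL-1B measured by AlphaLISA bead assay after 16 h compound exposure of THP-1 cells; compounds (final up to 57.5 uM) added 1 h before LPS (250 ng/mL) and ATP (1.25 mM) stimulation; lower signal means less secretion.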
TDP1 cell noCPT = qHTS for Inhibitors of human tyrosyl-DNA phosphodiesterase 1 (TDP1): qHTS in cells in absence of CPT; DT40 Tdp1-/- hTDP1 cells, no CPT, ATP luminescence, 48 h; Potency, µM (doses to about 46.2 µM), without a hit: top-dose activity change, negative = growth inhibition, hits mostly inhibitors; 15% of 420,000 active; note: potency is the fitted concentration of half-maximal effect; nearly all actives have a fitted effect of over 55% in size
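Growth kinetics read by CellTiter-Glo luminescence after ≥48 hr at 37 °C. Cells: DT40 Tdp1-/- stably carrying human TDP1, 400 per well, compound exposure in the absence of CPT (DMSO vehicle).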
HT1080-NT tox = kills 2HG-producing HT-1080-NT fibrosarcoma cells; HT-1080-NT fibrosarcoma viability, CellTiter-Glo ATP luminescence, 48 h; Potency, µM (highest dose often 46.1 µM), inactives show at the highest dose activity, negative = less viability, usual class: cytotoxic; 1.6% of 360,000 active; AID 686970;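 note: NT is the 2HG producing partner of a matched IDH1 knockdown line; potency is the fitted concentration of half-maximal effect; 0% = DMSO-treated cells and -100% = media-only wells without cells; nearly all actives have a fitted effect of over 55% in size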
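Toxicity toward the 2HG-producing NT line was scored as %Activity, normalised to DMSO and no-cell wells, from CellTiter-Glo luminescence after 48 hours' treatment.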
uPA generation = inhibitors of cell surface uPA generation; cell surface uPA generation assay, qHTS; Potency, µM (titrated, usually from 38.3 µM), for inactives: at the top dose activity change, negative = inhibition, hits mostly inhibitors; 0.31% of 330,000 active; AID 540303; active = well fitted inhibition curve with a large enough effect; inconclusive = small, poorly fitted or top-dose-only effect; inactive = no such curve, though single readings can be large or run the other way; tested in mouse RAW 264.7 cells; note: potency is the fitted concentration of half-maximal effect; nearly all actives have a fitted effect of over 55% in size
Active calls of the source: *; i = inactive; ? = inconclusive; . = not tested or not shown; [ ] = dose if it differs, or a comment. Unless noted, calls come from the whole dose curve; as a rule, active = well fitted curve in the direction sought with a large enough effect; inconclusive = small, poorly fitted or top-dose-only effect, or another doubt; inactive = no such curve, though single readings can be large; an effect the other way counts as inactive or inconclusive. Unless noted, % is set by controls: 0 for no effect and ±100 for the full control effect.

SMILES	DT40 TDP1 CPT	HT1080 IDH1KD tx	IL-1B inflam inh	TDP1 cell noCPT	HT1080-NT tox	uPA generation
COc1cccc(CNC(=O)CSc2nc3ccc(C)cc3[nH]2)c1	?	-9%	-11	-16%	-7%	3%
CCCN(CCC)C(=O)Cn1c(=O)n(CCCCCC(=O)NCc2ccccc2Cl)c(=O)c2sccc21	?	.	.	-14%	.	.
Cc1cc(C)n(-c2nc(C)c(C)c(=O)n2CC(=O)Nc2cccc([N+](=O)[O-])c2)n1	?	.	.	16µM*	.	.
O=C(NCCCN1CCCCCC1)c1ccc2c(c1)NC(=O)C(N1CCOCC1)S2 (stereo not given)	3%	5%	-9	-7%	13%	4%
OCCn1c(-c2ccc3c(c2)OCO3)csc1=Nc1ccccc1	16µM*	-26%	-62*	21µM*	-4%	0%
CCOc1ccc(NC(=O)C2CCN(S(=O)(=O)c3cccs3)CC2)cc1	-16%	-1%	-58*	?	-29%	-22%
Cc1ccc(Cl)cc1N1CCN(C(=O)Cn2ncn3cccc3c2=O)CC1	21µM*	-8%	8	?	-20%	-7%
COc1ccc(C2CC(c3cccs3)=NN2C(=O)CSc2nc3c(cnn3-c3ccccc3)c(=O)[nH]2)cc1 (stereo not given)	?	5%	16	?	0%	-3%
O=C(CC1C(=O)NCCN1CC1CCCCC1)NCc1ccc(F)cc1F (stereo not given)	-1%	-6%	-66*	-18%	-16%	-2%
CC(C)(C)NC(=O)C(c1ccnc2ccccc12)n1c(=O)c(-c2ccco2)nc2ccccc21 (stereo not given)	?	0%	16	?	2%	.
CC(C)NC(=O)NC(=O)COC(=O)Cc1c(F)cccc1Cl	-9%	-1%	-7	-1%	-2%	-2%
COc1ccccc1NS(=O)(=O)c1ccc(C(=O)NCC(c2ccco2)N2CCCCC2)cc1 (stereo not given)	15µM*	0%	21	-25%	3%	2%
CC(C)=CCC[C@H](C)CC1Cc2[nH]c(=S)[nH]c(=O)c2C(c2ccc(Cl)cc2)O1 (stereo not given in full)	?	16µM*	-20	?	?	.
CNC(=O)CSCc1cnn(-c2ccccc2)c1-n1cccc1	6%	7%	-9	-17%	-1%	.
CNS(=O)(=O)c1cc(NC(=O)c2cnc(SC)n2-c2ccccc2)ccc1C	?	5%	-2	15µM*	2%	-6%
COc1ccc(OC)c(/C=N/NC(=O)c2cnccn2)c1	4%	7%	12	-13%	4%	-3%
C[C@]12CCC(=O)C=C1[C@H](O)C[C@@H]1[C@@H]2[C@@H](O)C[C@@]2(C)[C@H]1CC[C@]2(O)C(=O)CO	-15%	29%	0	-9%	19%	5%
COCC(=O)Nc1ccc(N2CCCC2)c(S(=O)(=O)Nc2ccccc2OC)c1	-18%	-2%	-19	-24%	-1%	-6%
Cc1cccc(N2CCN(C(=O)CN3C(=O)NC4(CCCCCC4)C3=O)CC2)c1C	?	-13%	-12	21µM*	-23%	-3%
COc1ccc(-c2coc3c(C(=O)Nc4cccnc4)cccc23)c(C)c1	18µM*	?	0	8.2µM*	?	.
Cc1ccnc(NC(=O)c2ccccc2[N+](=O)[O-])c1	-23%	13%	0	-2%	9%	3%
CCCn1c(=O)c2sccc2n2c(CCCC(=O)N3CCN(c4ccccc4OC)CC3)nnc12	18µM*	.	.	?	.	.
CCOc1ccc(-c2nc(CN(Cc3ccccc3)C[C@@H]3CCC(=O)N3)c(C)o2)cc1	?	?	-81*	21µM*	?	1%
O=C(CN1CCN(S(=O)(=O)N2CCOCC2)CC1)Nc1cc(Cl)ccc1Cl	-22%	-2%	4	?	-5%	1%
O=C1C2C(C(=O)N1/N=C/c1ccc([N+](=O)[O-])o1)C1C=CC2C12CC2 (stereo not given)	16µM*	?	-91*	23µM*	?	-8%
SMILES	DT40 TDP1 CPT	HT1080 IDH1KD tx	IL-1B inflam inh	TDP1 cell noCPT	HT1080-NT tox	uPA generation
Cc1nc(-c2ccc(S(=O)(=O)NCc3cccnc3)s2)cs1	12µM*	-16%	0	21µM*	?	-26%
O=C1CC[C@@H](CN(Cc2ccccc2)Cc2cn[nH]c2-c2cc3ccccc3o2)N1	26µM*	?	-8	16µM*	?	12%
CCOC(=O)c1noc2ncnc(Nc3cc(Cl)c(OC)cc3OC)c12	-12%	.	.	10%	.	.
CCOc1c2ccc(C(=O)NCc3ccc(C)cc3)cc2nn1CC	9%	16%	-24	4%	4%	12%
CCCCCCCCCCCCCC(=O)O[C@H](CC(=O)O)C[N+](C)(C)C	?	.	.	-21%	.	.
O=C1C2=C(c3ccccc31)[N+](=O)C1CCCCC1N2[O-] (stereo not given)	23µM*	10%	0	15µM*	15%	-1%
Cc1cc(Nc2ccc(O)cc2)ccc1N	5µM*	.	.	3.2µM*	.	.
Cc1cccc(Nc2nc(N3CCOCC3)nc(N3CCOCC3)n2)c1	9.2µM*	-21%	-76*	?	-8%	1%
O=C(NC1CCCCC1)c1cc(C2CC2)nn1-c1ccccc1	16µM*	8%	-21	16µM*	4%[9.24 µM]	8%
CCOc1cc(NC(=O)c2ccccn2)c(OCC)cc1NC(=O)c1ccc(Cl)cc1	1.5µM*	1%	29	1.2µM*	4%	19%
COCCN1CCN(C(=O)C2CCC(=O)N(CCc3cccc(F)c3)C2)CC1 (stereo not given)	3%	12%	4	0%	7%	-2%
CN(O)/C=C/C(=O)c1ccc(Br)cc1	16µM*	-14%	?	?	-20%	-3%
CCNC(=O)/C(C#N)=C/c1c(N2CCN(c3ccccc3)CC2)nc2c(C)cccn2c1=O	?	0%	7	?	4%	-5%
